Test results from PubChem BioAssay (NCI).
About 83,000 compounds went through this panel and 20% of them were active in at least one assay; those are over-represented in the sample as a whole.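 For each line, cells grew in 96-well plates with the test compound present at a single concentration for 48 hours.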 A number with no mark means an inactive call. The source made the active and inactive calls. How the source made its calls: active means growth percent below 10; inactive means the rest.

Assays:
Experiment in all cases: NCI-60 one-dose screen, 48 h (100 = growth as untreated, 0 = no growth, -100 = all killed)
EKVX NSCLC = settings: 10 µM unless noted
SN12C renal = settings: 10 µM unless noted
UO-31 renal = settings: 10 µM unless noted
TK-10 renal = settings: 10 µM unless noted
ACHN renal = settings: 10 µM unless noted
CAKI-1 renal = settings: 10 µM unless noted
A498 renal = settings: 10 µM unless noted
CCRF-CEM leukemia = settings: 10 µM unless noted
MOLT-4 leukemia = settings: 10 µM unless noted
SR leukemia = settings: 10 µM unless noted
RPMI-8226 leukemia = settings: 10 µM unless noted
OVCAR-8 ovarian = settings: 10 µM unless noted
OVCAR-5 ovarian = settings: 10 µM unless noted
OVCAR-4 ovarian = settings: 10 µM unless noted
SK-OV-3 ovarian = settings: 10 µM unless noted
IGROV1 ovarian = settings: 10 µM unless noted
OVCAR-3 ovarian = settings: 10 µM unless noted
NCI/ADR-RES ovarian = settings: 10 µM unless noted
HS 578T breast = settings: 10 µM

Compound | growth (EKVX NSCLC) | growth (SN12C renal) | growth (UO-31 renal) | growth (TK-10 renal) | growth (ACHN renal) | growth (CAKI-1 renal) | growth (A498 renal) | growth (CCRF-CEM leukemia) | growth (MOLT-4 leukemia) | growth (SR leukemia) | growth (RPMI-8226 leukemia) | growth (OVCAR-8 ovarian) | growth (OVCAR-5 ovarian) | growth (OVCAR-4 ovarian) | growth (SK-OV-3 ovarian) | growth (IGROV1 ovarian) | growth (OVCAR-3 ovarian) | growth (NCI/ADR-RES ovarian) | growth (HS 578T breast) [%]
C[C@@H](Oc1cc(-c2cnn(C3CCNCC3)c2)cnc1N)c1c(Cl)ccc(F)c1Cl | 0.0738% (active) | -41% (active) | -73.4% (active) | -36.2% (active) | -45.9% (active) | -64.1% (active) | -68.3% (active) | -19.5% (active) | -34.5% (active) | -35.7% (active) | -43.3% (active) | -27.5% (active) | -28.7% (active) | -23.9% (active) | -39.4% (active) | -24.5% (active) | 6.67% (active) | 2.26% (active) | 
CN1CCN(c2ccc(OC(F)(F)F)c(Nc3ncc4c(n3)-c3c(c(C(N)=O)nn3CCO)CC4)c2)CC1 | 35.7% | 25.9% | 35.3% | 53.5% | 37.1% | 28.4% | -5.99% (active) | 18.2% | 18.3% | 4.81% (active) | 32.7% | 9.62% (active) | 19.9% | 71.5% | -3.27% (active) | 25.1% | 41% | 12.9% | 
COc1c(OCCCN2CCOCC2)ccc2c3n(c(=NC(=O)c4cnc(N)nc4)nc12)CCN3 | 13.2% | 16.3% | -13.8% (active) | -21% (active) | 8.09% (active) | 0.422% (active) | -60.7% (active) | 17.7% | 6.38% (active) | 5.24% (active) | 11.3% | 15.7% | 14% | 7.97% (active) |  | -22% (active) | 4.64% (active) | 22.7% | 
C/C(=C(/c1ccc(Cl)cc1)c1ccc(OCCN2CCCCCC2)cc1)c1ccccc1 | 70.2% | 87.6% | 70.9% | 101% | 96.3% | 96.9% | 86% | 68.9% | 82% | 18% | 70.2% | 89% | 69.6% | 73.5% |  | 74.1% | 89.6% | 90% | 
CCn1c(-c2nonc2N)nc2c(C#CC(C)(C)O)ncc(OC[C@H]3CCCNC3)c21 | 91.9% | 55.7% | 50.7% | 46.2% | 78.4% | 54.5% | 42.3% | 28.7% | 18.5% | 29.3% | 91.7% | 70.6% | 108% | 68.5% |  | 23.9% | 41.3% | 95.6% | 
C[C@@]1(C(=O)Nc2ccc(F)nc2)CCCN1c1nc(Nc2cc(C3CC3)[nH]n2)c2cccn2n1 | 46.2% | 34.6% | 2.07% (active) | 35.9% | 25.7% | -17.7% (active) | -41.7% (active) | 44% | 30.3% | -0.827% (active) | 62.1% | 38.6% | 14.7% | 0.224% (active) | 18.7% | 1.38% (active) | 57.4% | 32% | 
COc1ccc(-c2cnc(-c3ccc(Cl)cc3)[nH]2)cc1OC | 117% | 91.6% | 95.4% | 139% | 103% | 121% | 90.6% | -55.7% (active) | 106% | 42.7% | 33.1% | 98.9% | 98.2% | 89.9% |  | 52.5% | 103% | 106% | 93.5
O=C(Cn1ccnc1)Nc1ccc(-c2nc3ccccc3s2)cc1 | 61.4% | 84.6% | 60.4% | 81.8% | 90.3% | 66.2% | 57.5% | 69.1% | 68.1% | 36.5% | 52% | 80.3% | 104% | 34.8% |  | 68.9% | 62.2% | 88.2% | 86.9
